Compound activity from PubChem BioAssay.
Shown are actives, neighbours in structure and some others; about 2.9% of the full set was active somewhere.
POLK inh – qHTS for Inhibitors of Polymerase Kappa. purified Pol kappa, fluorescent DNA synthesis assay, 10 min. actives 0.53% (n = 400,000). AID 588579, 2011. DNA polymerase kappa (Homo sapiens), Q9UBT6. Potency, µM (doses to about 107 µM), without a hit: at the top dose activity, negative = inhibition, hits mostly inhibitors; further: potency means the concentration at half of the fitted maximal effect; on the % scale 0 is the no-effect control and ±100 the full control effect
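Here, compound and 10 nM enzyme are combined for 15 min at room temperature; adding 50 nM substrate (final) starts DNA synthesis, tracked by fluorescence at 0 and 10 min against buffer-only wells.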
Pol beta inh – qHTS Assay for Inhibitors of DNA Polymerase Beta; P06746; Pol beta primer extension/strand displacement, fluorescence kinetic; Potency, µM (titrated, usually from 114 µM), for inactives: at the highest dose activity change, negative = inhibition, most hits filed as inhibitors; actives 1.3% (n = 340,000); AID 485314, 2010; further: potency means the concentration at half of the fitted maximal effect; on the % scale 0 is the no-effect control and ±100 the full control effect
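Enzyme-only controls used 10 nM Pol beta; buffer lacking enzyme served as negative control. Compound preincubated 15 min, then 50 nM substrate added; 0 and 10 min reads at room temperature.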
POLH inh – qHTS for Inhibitors of Polymerase Eta; DNA polymerase eta (Homo sapiens), Q9Y253; actives 1.2% (n = 390,000); recombinant Pol eta, fluorescent DNA replication assay; Potency, µM (titrated, usually from 114 µM), inactives show at the highest dose activity change, negative = inhibition, usual class: inhibitors; further: potency means the concentration at half of the fitted maximal effect; on the % scale 0 is the no-effect control and ±100 the full control effect
Target sequence (Q9Y253 whole entry, looked up): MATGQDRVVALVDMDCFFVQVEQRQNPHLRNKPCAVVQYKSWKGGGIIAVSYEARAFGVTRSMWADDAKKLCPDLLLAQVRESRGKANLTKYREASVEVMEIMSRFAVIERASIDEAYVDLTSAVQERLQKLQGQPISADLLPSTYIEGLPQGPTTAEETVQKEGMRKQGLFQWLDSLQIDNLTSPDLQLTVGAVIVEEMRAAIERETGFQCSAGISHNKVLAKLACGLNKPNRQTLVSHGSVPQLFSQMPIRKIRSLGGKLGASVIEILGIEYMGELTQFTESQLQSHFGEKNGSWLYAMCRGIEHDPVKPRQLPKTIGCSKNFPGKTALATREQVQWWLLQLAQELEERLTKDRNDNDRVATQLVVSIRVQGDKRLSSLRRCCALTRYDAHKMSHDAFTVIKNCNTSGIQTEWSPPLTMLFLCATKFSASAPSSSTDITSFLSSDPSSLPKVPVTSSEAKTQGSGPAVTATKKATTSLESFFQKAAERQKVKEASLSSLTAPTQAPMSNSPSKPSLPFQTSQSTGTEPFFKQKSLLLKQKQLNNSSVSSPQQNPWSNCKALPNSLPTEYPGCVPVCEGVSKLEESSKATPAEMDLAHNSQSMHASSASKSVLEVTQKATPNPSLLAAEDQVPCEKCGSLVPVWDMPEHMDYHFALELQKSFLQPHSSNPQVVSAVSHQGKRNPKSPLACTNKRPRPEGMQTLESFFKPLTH
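Pol eta (10 nM) was preincubated with compounds for 15 min at room temperature, after which fluorescent replication substrate (50 nM final) was added to start the reaction. Fluorescence was read kinetically at 0 and 10 min.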
12-LOX inh – Primary qHTS assay for inhibitors of human arachidonate 12S-lipoxygenase (ALOX12): Round 2 | Polyunsaturated fatty acid lipoxygenase ALOX12 (Homo sapiens), P18054 | Potency, µM (titrated, usually from 108 µM), inactives show at the top dose activity change, negative = inhibition, actives largely listed as inhibitors | actives 1.1% (n = 580,000) | purified 12hLO, xylenol orange hydroperoxide absorbance; further: potency means the concentration at half of the fitted maximal effect; on the % scale 0 is the no-effect control and ±100 the full control effect
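Purified human 12hLO at 150 nM in 25 mM Hepes, 0.01% Triton X-100, pH 7.0, preincubated 15 min at room temperature with compound. Reaction started with 40 uM arachidonic acid, 30 min at room temperature. Hydroperoxide measured by Fe-xylenol orange, 573/405 nm absorbance ratio.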
PI5P4Ka inh – qHTS for Inhibitors of phosphatidylinositol 5-phosphate 4-kinase (PI5P4K); Phosphatidylinositol 5-phosphate 4-kinase type-2 alpha (Homo sapiens), P48426; PI5P4Kalpha enzyme, ADP-Glo luminescence, 60 min; hits give low values; max response, %; actives 1.2% (n = 330,000); AID 652105, 2013; active means max response of -50% or lower; inconclusive means between -30% and -50%; inactive means -30% or higher; further: value at the top dose of about 77 µM; on the % scale 0 is the no-effect control and ±100 the full control effect
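Compounds were pin-transferred onto PI5P4Kalpha and substrate in HEPES pH 7.4 buffer with EGTA, CHAPS and 5% DMSO. ATP (5 microM final) started the reaction, which ran 60 minutes at room temperature before ADP-Glo detection.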
POLI inh – qHTS for Inhibitors of Polymerase Iota; DNA polymerase iota (Homo sapiens), Q9UNA4; Pol iota fluorescent replication assay, 10 min; Potency, µM (doses to about 115 µM), inactives show at the top dose activity, negative = inhibition, hits mostly inhibitors; actives 1% (n = 390,000); AID 588590, 2011; further: potency means the concentration at half of the fitted maximal effect
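Pol iota at 10 nM preincubated 15 min with compounds at room temperature; reaction started with fluorescent substrate, 50 nM final. Fluorescence read kinetically at 0 and 10 min; buffer-only wells as negative control.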
* hit, by the source's call; ? = inconclusive; . = not tested or not shown; [ ] = another dose, or the depositor's remark. Unless noted, the call rests on the fitted dose curve; in most records, active means well fitted inhibition curve with a large enough effect; inconclusive means small, poorly fitted or top-dose-only effect, or another doubt; inactive means no such curve, though single readings can be large or run the other way.

SMILES	POLK inh	Pol beta inh	POLH inh	12-LOX inh	PI5P4Ka inh	POLI inh
COc1cc(OC)cc(C(=O)N2CCC3(CC2)NC(=O)N(c2cccc(Cl)c2)N3)c1	.	.	.	1.3µM*	.	.
COc1ccc(OC)c(-n2c(-c3cccc(O)c3)n[nH]c2=S)c1	-3%[60.1 µM]	-10%	-1%	3.5µM*	.	-11%
Cc1ccc(NC(=O)CC2Nc3cccc4cccc(c34)NC2=O)cc1 (configuration not stated)	?	-21%	-20%	?	.	5µM*
CCCn1nc(C(=O)NC(C)c2cccs2)c2ccccc2c1=O (configuration not stated)	.	.	.	-28%	.	.
Cc1cc(C)c2c(N)c(-c3ccc(C#N)cc3)sc2n1	.	.	.	4µM*	.	.
O=C(O)CC1S/C(=N/N=C/c2ccc(-c3ccc(Cl)cc3[N+](=O)[O-])o2)NC1=O (configuration not stated)	?	?	?	-26%	-52*	?
Cc1ccccc1COC(=O)c1nn(Cc2ccccc2)c(=O)c2ccccc12	.	.	.	-17%	.	.
COc1cc(C(=O)Nc2cc(-c3ccccc3)[nH]n2)cc(OC)c1OC	-2%	-14%	-15%	-9%	.	-2%
CN(C)c1ccc(Cc2cc3c(O)ccc(O)c3cc(Cc3ccc(N(C)C)cc3)c2=O)cc1	7.9µM*	.	2.2µM*	?	-84*	3.2µM*
CCCOC(=O)c1cc(-c2ccc(C=O)o2)ccc1Cl	-3%	23%	-11%	-21%	-12	-10%
Cn1c(SCC(=O)N2CCOCC2)ncc(C(=O)Nc2ccccc2)c1=O	-1%[60.1 µM]	-2%	-14%	5%	.	-3%
O=c1[nH]c(/C=C\c2ccccc2F)nc(O)c1[N+](=O)[O-]	-21%	15%	-1%	0%	-72*	?
Cc1onc(-c2ccccc2)c1-c1nnc(CN(C)CC(=O)N2CCCC2)o1	.	.	.	8%	.	.
NC(C(=O)N[C@@H]1C(=O)N2C(C(=O)O)=C(Cl)CS[C@H]12)c1ccccc1 (some centres not stated)	-7%[60.1 µM]	13%[57.1 µM]	-1%[57.1 µM]	.	.	4%[58.9 µM]
O=C(NC(=S)Nc1ccc(S(=O)(=O)NC2CCCCC2)cc1)c1cccs1	-16%	0%[57.1 µM]	-21%	16µM*	-7	191%
CCC(C)n1c(NC(=O)c2ccccc2)c(C#N)c2nc3ccccc3nc21 (configuration not stated)	?	40µM*	50µM*	0%	-8	3.2µM*
Cc1ccc(COc2c(Br)cc(/C=C(\C#N)c3nc4ccc(C)cc4[nH]3)cc2Br)cc1	.	.	.	-1%	.	.
COc1ccc(C2/C(=C(\O)c3cccc(OC)c3)C(=O)C(=O)N2c2ccccn2)cc1 (configuration not stated)	-13%	19%	-6%	?	.	?
Cc1ccc(C)c(-c2nn(CC(=O)NC3CC3)c(=O)c3ccccc23)c1	.	.	.	3%	.	.
CN1CCN(c2ccc(NC(=O)c3ccc(-c4ccc(Br)cc4)o3)cc2)CC1	-15%	0%	-9%	50µM*	-16	38%
O=C(NC1CCCCC1)[C@H]1O[C@H](CCN2CCN(c3ccccn3)CC2)CC[C@@H]1O	.	.	.	27%[176 µM]	.	.
O=C(/C=C/c1ccc2c(c1)OCO2)Nc1nc(-c2ccc(F)cc2F)cs1	.	22µM*	.	.	.	.
COc1ccc(C(=O)O)cc1NC(=S)NC(=O)c1ccc(-c2ccc(Cl)cc2)o1	-16%	-2%	20µM*	?	-15	?
CN1CCN(C(=O)c2cccnc2-c2nc3ccccc3s2)CC1	.	.	.	32µM*	.	.
COc1cccc(/C=c2\sc3nc(-c4cccs4)nn3c2=O)c1OC	-17%	4%	?	0%	-7	2%
SMILES	POLK inh	Pol beta inh	POLH inh	12-LOX inh	PI5P4Ka inh	POLI inh
Cc1cccc(OCc2cc(=O)n3c(-c4ccccc4)csc3n2)c1C	-34%	28µM*	?	0%	.	?
CCC(C)COC(c1ccccc1)(c1ccccc1)C(Oc1nc(C)cc(C)n1)C(=O)O (configuration not stated)	-16%	0%	9%	-15%	-2	79µM*
CC(=O)NC(Cc1c[nH]c2ccccc12)C(=O)NCc1ccco1 (configuration not stated)	0%	30%	-7%	-13%	2	-7%
O=C(COC(=O)c1cccs1)c1ccccc1	0%	-20%	-5%	0%	1	?
O=C(Nc1cccc(Cl)c1)c1cnc(N2CCCCC2)c2ccccc12	.	.	.	-8%	.	.
CCCN1CCN(C(=O)c2c(C)oc3c2CN(Cc2ccc(C)cc2)CC3)CC1	.	.	.	13µM*	.	.
Cc1cccc(Cn2c(N3CCc4ccccc4C3)nc3c2c(=O)n(C)c(=O)n3C)c1	.	.	.	52%	.	.
Cc1nn(-c2ccc(C(F)(F)F)cc2)c(C)c1[C@@H]1C=C[C@@H](NC(=O)NC(C)C)C1	.	.	.	11µM*	.	.
O=C(CSC(=S)N1CCCC1)N/N=C/c1c(O)[nH]c(=S)[nH]c1=O	0%	.	-8%	-14%	-51*	34%
Cc1nc2cc(NC(=O)COc3cccc(Cl)c3)ccc2o1	.	.	.	-18%	.	.
Cc1cc(C)c2nc(-c3cccc(N)c3)cc(C(=O)O)c2c1	.	.	.	10%	.	.
Cc1ccc(NC(=O)CSc2ncnc3ccccc23)c(Cl)c1	.	.	.	12%	.	.
CC1CC(C)CN(C(=O)COC(=O)c2ccc([N+](=O)[O-])o2)C1 (configuration not stated)	-23%	.	89µM*	?	2	?
Cc1cccc2c(C(=O)O)cc(-c3cccs3)nc12	.	.	.	-22%	.	.
N#CC1CCN(C(=O)c2cc(=O)[nH]c3ccccc23)CC1	.	.	.	-2%	.	.
Clc1ccc(OCc2nc(-c3ccc(-n4cccc4)cc3)no2)cc1	-22%	0%	-9%	-15%	.	89µM*
Cc1ccc(C(=O)NC(=S)/C=C2\N(C)c3ccccc3C2(C)C)cc1	-15%[60.1 µM]	-8%	-9%	10µM*	0	-10%
CN(CC(=O)Nc1cccc(F)c1)C(=O)CSc1ccccc1F	-18%	45µM*	-16%	?	?	?
Clc1nc(Cl)nc(-c2cn(-c3ccccc3)c3ccccc23)n1	7%	20µM*	-9%	.	-12	-25%
Cc1cccc(N2C(N)=C(C#N)C3(C(=O)N(Cc4ccccc4F)c4ccccc43)C3=C2COC3=O)c1 (configuration not stated)	.	.	.	11%	.	.
Cc1c(C)n2c3c(=O)[nH]c(=O)n(C)c3nc2n1CCCN(C)C	.	.	.	19%	.	.
